# Only some compounds are listed: those with a hit (about 5.9% of all), similar ones and a draw of the others.
# ABHD5-PLIN5 inh = blocks binding of human ABHD5 to perilipin-5; Q00G26+Q8WTS1; Split G. princeps luciferase complementation, luminescence, 4 h; inhibition, % at 4 µM; 360,000 tested, 0.78% active;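 active means inhibition above the mean inhibition across every tested compound plus 3 SD, cut at about 22% in these data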;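 further: 0% = DMSO only wells and the 100% control is not disclosed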
# LANA-H2A inh = blocks KSHV LANA binding to histone H2A/H2B; Q9QR71; cell-free LANA-H2A/H2B peptide, fluorescence polarization; inhibition, % (no concentration beside the values); 320,000 tested, 0.6% active; in the data active means inhibition mostly above about 10%, no sharp cut-off; inactive means mostly below about 6.7%
# Rtt109 Vps75 = blocks Candida albicans Rtt109/Vps75 acetyltransferase activity. Q5AAJ8. 330,000 tested, 0.16% active. inhibition, % at 34.9 µM. purified Rtt109/Vps75, ThioGlo CoA-SH fluorescence, 4 h;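 active means inhibition of at least 50% in every replicate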
# ALR inh = blocks human ALR sulfhydryl oxidase activity | P55789 | purified ALR, DTT oxidation, H2O2 HRP-luminol luminescence | inhibition, % (test concentration not listed) | 290,000 tested, 3.8% active | AID 485317;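 active means mean replicate inhibition above about 79%, with every replicate also reaching it, limit read from the data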
# Target sequence (P55789 whole entry, looked up): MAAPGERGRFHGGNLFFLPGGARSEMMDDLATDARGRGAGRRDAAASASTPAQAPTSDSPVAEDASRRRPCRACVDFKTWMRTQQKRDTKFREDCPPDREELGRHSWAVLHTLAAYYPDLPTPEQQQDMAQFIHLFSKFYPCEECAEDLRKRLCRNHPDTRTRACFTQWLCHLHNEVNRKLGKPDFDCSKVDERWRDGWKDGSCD
# rCAG binder = r(CAG) repeat RNA binding; AID 651821; TO-PRO-1 dye displacement fluorescence; inhibition, % at 3 µM; 370,000 tested, 1.3% active;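 active means inhibition above the plate cutoff, the mean of all test compounds on that plate plus 3 SD, cut at about 35% in these data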;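 further: 0% = DMSO alone and 100% = 100 µM mitoxantrone as full dye displacement; higher means more dye released from RNA so lower well fluorescence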
# PRMT1 FP inh = blocks human protein arginine methyltransferase 1; Q99873; recombinant PRMT1, activity-based probe fluorescence polarization; inhibition, % at 2.79 µM; 370,000 tested, 1.3% active;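 active means inhibition above about 21% made by adding two undisclosed values, limit read from the data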
# rCAG binder conf = r(CAG) RNA repeat binding, confirmation; shares compounds with rCAG binder; TO-PRO-1 dye displacement fluorescence; inhibition, % at 3 µM; 4,300 tested, 70% active; AID 652065;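 active means inhibition above a per-plate cutoff, the mean inhibition of sample wells plus 3 SD, cut at about 35% in these data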;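 further: loss of TO-PRO-1 fluorescence as compound displaces dye from 1x1 AA loop RNA; 0% = DMSO only wells and 100% = 100 µM mitoxantrone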
# DNA CAG counter = DNA CAG dye complex inhibition counter-screen | inhibition, % at 3 µM | d(CAG) DNA oligo TO-PRO-1 dye displacement, fluorescence | 4,300 tested, 94% active | shares compounds with rCAG binder | AID 652068;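 active means inhibition above its plate's cutoff, the mean test-well inhibition plus 3 SD, cut at about 4.8% in these data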;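 further: 0% = DNA dye mix with DMSO and 100% = 100 µM mitoxantrone; hits displace the dye from DNA and so lower well fluorescence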
# DNA CAG DR = DNA CAG dye complex inhibition, dose response counter-screen | IC50, µM | 250 tested, 20% active | shares compounds with rCAG binder | DNA CAG/GTC duplex TO-PRO-1 dye displacement fluorescence | AID 686960; in the data active means IC50 below about 10 µM
# * = called active by the depositor; i = inactive; nt = not tested or not shown.
SMILES,ABHD5-PLIN5 inh,LANA-H2A inh,Rtt109 Vps75,ALR inh,rCAG binder,PRMT1 FP inh,rCAG binder conf,DNA CAG counter,others
Cc1ccc(-c2nc3cnccn3c2Nc2ccc3c(c2)OCO3)cc1,14.0,5.8,5.3,nt,4.5,13.0,nt,nt,
O=C(CN1CCC(NC(=O)Nc2ccc(Cl)cc2)CC1)Nc1ccc2c(c1)OCCO2,nt,nt,nt,nt,5.2,4.1,nt,nt,
CC(C)Oc1ccc(Cn2c(-c3ccco3)n[nH]c2=S)cc1,-6.6,4.8,11.8,32.0,7.7,14.2,nt,nt,
CC(=O)NCCNc1nc2cc(-c3ccc4c(ccn4C)c3)sc2c(=O)n1C,3.7,nt,nt,nt,7.9,-2.0,nt,nt,
Nc1sccc1C(=O)c1ccc(Cl)cc1,-13.3,nt,-0.2,nt,5.3,16.9,nt,nt,
N#CCC[C@H]1CC[C@]2(CCCN(Cc3ccccc3)C2)O1,nt,nt,nt,nt,0.9,1.6,nt,nt,
O=C(Nc1ccccc1)Nc1nc(-c2ccccc2)cs1,-5.8,-3.1,7.3,-0.8,43.2*,2.0,12.3,15.1*,
Cc1ccc(S(=O)(=O)N2[C@@H](c3ccc(C#N)cc3)C(C(=O)O)=C[C@H]2C(C)(C)C)cc1,1.8,-7.0,3.1,nt,31.0,1.1,nt,nt,
COc1ccc(C(=O)Nc2ccccc2C(=O)Nc2ccccc2C(=O)O)cc1,1.0,11.2,16.1,97.8*,78.1*,0.8,77.1*,39.5*,
O=C(CCN1C(=O)/C(=C/c2cccs2)SC1=S)Nc1ccc(C(=O)O)cc1,-1.4,3.0,29.1,3.5,48.1*,-3.8,35.3*,8.1*,
NS(=O)(=O)c1cccc(NC(=O)c2ccccc2NS(=O)(=O)c2ccc(F)cc2)c1,-8.9,-0.7,6.4,-4.1,38.0*,5.5,38.0*,12.0*,
CCCn1c(N)c(N2CCCCC2)c(=O)n(CC(=O)Nc2ccc(OC(F)(F)F)cc2)c1=O,4.5,-1.8,0.9,-1.3,37.4*,4.8,1.9,0.3,
Cc1ccc(S(=O)(=O)N(C)c2ccc(OCC(=O)Nc3cc(C(=O)O)ccc3Cl)cc2)cc1,nt,nt,nt,nt,61.4*,2.7,56.6*,20.4*,
COc1ccc(C(CC(=O)N2CCOCC2)c2c(OC)cc(OC)c3ccc(=O)oc23)cc1 (stereo not drawn),-0.8,1.3,-6.3,nt,4.4,1.0,nt,nt,
COc1cc2c(NCCCCCCO[N+](=O)[O-])ncnc2c(OC)c1OC,nt,nt,nt,nt,0.6,-4.2,nt,nt,
Cc1nn(CCc2nn[nH]n2)c2nc(-c3ccc(Br)cc3)cc(C(F)(F)F)c12,-1.2,-1.6,-16.6,9.7,44.2*,-2.3,71.0*,24.9*,DNA CAG DR=i
C[C@H]1COc2cc(Br)ccc2S(=O)(=O)N1Cc1cn(CCC2OCCCO2)nn1,nt,nt,nt,nt,2.0,-1.2,nt,nt,
COC(=O)c1cc(=O)nc(NN=C2c3ccccc3-c3ccccc32)s1,0.6,nt,nt,nt,37.8*,1.4,93.5*,76.9*,
Cc1[nH]n(-c2ccccc2)c(=O)c1C(c1cccc([N+](=O)[O-])c1)c1c(C)[nH]n(-c2ccccc2)c1=O,-16.1,4.5,20.8,-0.9,67.6*,3.5,49.9*,19.9*,
CCOc1cc(Br)cc(/C=C2\SC(=Nc3ccccc3)NC2=O)c1O,5.2,-1.4,2.4,48.3,67.3*,24.1*,82.5*,47.3*,
O=S(=O)(Nc1ccc(Cl)cc1NS(=O)(=O)c1ccccc1)c1ccccc1,-1.3,nt,-3.4,nt,80.5*,2.3,72.8*,37.7*,
Cc1cc(C)c2nc(NNC(=O)c3cc(-c4cccs4)nc4ccccc34)sc2c1,5.7,1.4,-9.2,3.1,37.4*,5.0,42.4*,18.4*,
O=C(c1nc2ccc(Cl)cn2c1CN1CCC(CO)CC1)N1CCc2ccccc2C1,2.1,-4.3,4.2,-6.4,-7.9,2.3,nt,nt,
O=C(Nc1ccccc1C(=O)O)c1cc(S(=O)(=O)N2CCOCC2)c(Br)s1,12.4,3.8,23.5,34.6,46.5*,1.2,66.5*,36.1*,

# Assay outcomes as filed in PubChem BioAssay.
